Hit rate of the full screen: of about 5,500 compounds, about 2,000 (36%) were called active. Another 18% or so got no clear call; they are omitted. Cut-off read from the data, not from the text of the source: active = normalized growth mostly below about 0.91 (no sharp cut-off); inconclusive = no clear call, values can overlap the other calls; inactive = mostly above about 0.92. This is one part of the list.
Experiment: chemical genetic growth profiling, strain panel (AID 1159580);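 note: tested at 20 µM; growth read once vehicle control cultures reached saturation at 30 °C; 1 = growth at the plate median or of vehicle wells; lower values mean less growth of the strain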
Settings: S. cerevisiae deletion strains, growth OD
[1] = locus YAL013W, strain DEP1, stronger effect = lower value
[2] = locus YBR229C, strain ROT2, stronger effect = lower value
[3] = locus YCL061C, strain MRC1, stronger effect = lower value
[4] = locus YDL101C, strain DUN1, stronger effect = lower value
[5] = locus YDR150W, strain NUM1, stronger effect = lower value
[6] = locus YEL061C, strain CIN8, stronger effect = lower value
[7] = locus YGR078C, strain PAC10, stronger effect = lower value
[8] = locus YHR030C, strain SLT2, stronger effect = lower value
[9] = locus YHR087W, strain rtc3, stronger effect = lower value
[10] = locus YJR043C, strain POL32, stronger effect = lower value
[11] = locus YJR075W, strain HOC1, stronger effect = lower value
[12] = locus YLR039C, strain RIC1, stronger effect = lower value
[13] = locus YLR058C, strain SHM2 (second series), stronger effect = lower value
[14] = locus YLR085C, strain ARP6, stronger effect = lower value
[15] = locus YLR262C, strain YPT6, stronger effect = lower value
[16] = locus YML094W, strain GIM5, stronger effect = lower value
[17] = locus YMR219W, strain ESC1, stronger effect = lower value
[18] = locus YMR263W, strain SAP30, stronger effect = lower value
[19] = locus YNL153C, strain GIM3, stronger effect = lower value
[20] = locus YNL298W, strain CLA4 (second series), stronger effect = lower value
[21] = locus YNL322C, strain KRE1, stronger effect = lower value
[22] = locus YNR030W, strain Alg12, stronger effect = lower value
[23] = locus YPL055C, strain LGE1, stronger effect = lower value
[24] = locus YPL241C, strain CIN2, stronger effect = lower value
[25] = locus YPR135W, strain CTF4, stronger effect = lower value
[26] = locus YMR307W, strain GAS1, stronger effect = lower value
[27] = locus YGR229C, strain SMI1, stronger effect = lower value

Measured: normalized growth

ON(Cc1c(F)cccc1Cl)Cc1c(F)cccc1Cl
inactive: [1] 0.985 | [2] 1.01 | [3] 0.997 | [4] 0.978 | [5] 0.951 | [6] 1.02 | [7] 0.979 | [8] 0.989 | [9] 0.986 | [10] 1.01 | [11] 0.986 | [12] 0.816 | [13] 1 | [14] 0.987 | [15] 0.829 | [16] 1.01 | [17] 0.988 | [18] 0.992 | [19] 0.976 | [20] 1.01 | [21] 0.987 | [22] 0.993 | locus YOL006C, strain TOP1, stronger effect = lower value 0.966 | [23] 1.02 | [24] 1 | [25] 0.852

Fc1cccc(Cl)c1Cn1nnc(N2CCCCC2)n1
inactive: [1] 0.973 | [2] 0.96 | [3] 0.977 | [4] 0.992 | [5] 1.01 | [6] 0.966 | [7] 0.946 | [9] 0.941 | locus YJL187C, strain SWE1, stronger effect = lower value 0.969 | [10] 0.982 | [11] 0.914 | [12] 0.851 | [13] 0.969 | [15] 0.881 | [16] 0.918 | [17] 0.962 | [18] 0.976 | [26] 0.825 | [19] 0.962 | [20] 0.984 | [21] 0.961 | [22] 0.926 | [23] 0.959 | [24] 0.909
active: [8] 0.444 | [14] 0.762 | [25] 0.534

COc1ccccc1NC(=O)Nc1nc(-c2cccnc2)nc2ccccc12
inactive: [1] 1.01 | locus YAL040C, strain CLN3, stronger effect = lower value 1.02 | locus YCL061C, strain MRC1 (second series), stronger effect = lower value 1 | locus YDR363W, strain ESC2, stronger effect = lower value 1.02 | locus YER002W, strain NOP16, stronger effect = lower value 1.04 | [7] 0.993 | [27] 1.01 | [18] 1.01 | [26] 1.02 | locus YNL128W, strain TEP1, stronger effect = lower value 0.998 | locus YNL175C, strain NOP13, stronger effect = lower value 0.977 | locus YNL197C, strain WHI3, stronger effect = lower value 1.01 | locus YNL224C, strain SQS1, stronger effect = lower value 1.01 | locus YOR083W, strain WHI5 (second series), stronger effect = lower value 1.01 | [23] 1.01

COc1ccccc1NC(=O)N1CCCN(C(=O)c2cccs2)CC1
inactive: [1] 1.01 | [2] 1.02 | [3] 1.02 | [4] 1.03 | locus YDL134C, strain PPH21, stronger effect = lower value 1.01 | [5] 1.05 | [6] 0.994 | [7] 1.01 | [27] 1.01 | [8] 1.03 | [9] 0.986 | [10] 1.02 | [11] 1.02 | locus YKL190W, strain CNB1, stronger effect = lower value 1.01 | [12] 1.05 | [13] 1 | [14] 1.03 | [15] 1.02 | [16] 1.02 | [17] 1.01 | [18] 1.04 | [19] 1.01 | [20] 1.04 | [21] 1.01 | [22] 1.02 | [23] 1.01 | [24] 1.05 | [25] 1.04

COc1ccccc1NC(=O)Nc1nn(C)c2cccc(OC)c12
active: [8] 0.637 | locus YLR113W, strain HOG1, stronger effect = lower value 0.599 | locus YLR403W, strain SFP1, stronger effect = lower value 0.649 | locus YPL256C, strain CLN2, stronger effect = lower value 0.73
inactive: locus YAR019C, strain CDC15, stronger effect = lower value 0.917 | locus YBL105C, strain PKC1, stronger effect = lower value 0.918 | locus YBR135W, strain CKS1, stronger effect = lower value 0.933 | locus YBR136W, strain MEC1, stronger effect = lower value 0.919 | locus YBR160W, strain CDC28, stronger effect = lower value 0.932 | locus YDL017W, strain CDC7, stronger effect = lower value 0.924 | locus YDL028C, strain MPS1, stronger effect = lower value 0.938 | [4] 0.951 | locus YDL108W, strain KIN28, stronger effect = lower value 0.924 | locus YDL132W, strain cdc53, stronger effect = lower value 0.925 | locus YDL214C, strain PRR2, stronger effect = lower value 0.843 | locus YDR052C, strain DBF4, stronger effect = lower value 0.94 | locus YDR054C, strain cdc34, stronger effect = lower value 0.879 | locus YDR226W, strain ADK1, stronger effect = lower value 0.938 | locus YDR477W, strain SNF1, stronger effect = lower value 0.781 | locus YER123W, strain YCK3, stronger effect = lower value 0.811 | locus YER133W, strain GLC7, stronger effect = lower value 0.731 | locus YFL009W, strain cdc4, stronger effect = lower value 0.94 | locus YFL029C, strain CAK1, stronger effect = lower value 0.914 | locus YFR003C, strain YPI1, stronger effect = lower value 0.924 | locus YFR019W, strain FAB1, stronger effect = lower value 0.907 | locus YFR028C, strain CDC14, stronger effect = lower value 0.93 | locus YGR040W, strain KSS1, stronger effect = lower value 0.766 | locus YGR052W, strain FMP48, stronger effect = lower value 0.845 | locus YGR092W, strain DBF2, stronger effect = lower value 0.81 | locus YHR079C, strain IRE1, stronger effect = lower value 0.815 | locus YHR082C, strain KSP1, stronger effect = lower value 0.843 | locus YHR205W, strain SCH9, stronger effect = lower value 0.835 | locus YIL147C, strain SLN1, stronger effect = lower value 0.935 | locus YJL095W, strain BCK1, stronger effect = lower value 0.687 | locus YJL128C, strain PBS2, stronger effect = lower value 0.953 | locus YJL157C, strain FAR1, stronger effect = lower value 0.816 | locus YJR016C, strain ILV3, stronger effect = lower value 0.928 | locus YJR066W, strain TOR1 (second series), stronger effect = lower value 0.794 | locus YJR066W, strain TOR1, stronger effect = lower value 0.775 | locus YKL048C, strain ELM1, stronger effect = lower value 0.93 | locus YKL067W, strain YNK1, stronger effect = lower value 0.866 | locus YKL101W, strain HSL1, stronger effect = lower value 0.855 | locus YKL193C, strain SDS22, stronger effect = lower value 0.914 | locus YKL203C, strain TOR2, stronger effect = lower value 0.776 | locus YLR133W, strain CKI1, stronger effect = lower value 0.818 | locus YML070W, strain DAK1, stronger effect = lower value 0.824 | locus YMR001C, strain CDC5, stronger effect = lower value 0.902 | locus YMR205C, strain PFK2 (second series), stronger effect = lower value 0.863 | locus YMR277W, strain FCP1, stronger effect = lower value 0.918 | locus YNL006W, strain LST8, stronger effect = lower value 0.933 | locus YNL020C, strain ARK1, stronger effect = lower value 0.818 | locus YNL161W, strain CBK1, stronger effect = lower value 0.929 | locus YNL183C, strain NPR1, stronger effect = lower value 0.745 | locus YNL207W, strain RIO2, stronger effect = lower value 0.91 | locus YNL222W, strain SSU72, stronger effect = lower value 0.929 | locus YNL307C, strain MCK1 (second series), stronger effect = lower value 0.827 | locus YOL078W, strain AVO1, stronger effect = lower value 0.914 | locus YOL136C, strain PFK27, stronger effect = lower value 0.81 | locus YOR061W, strain CKA2, stronger effect = lower value 0.866 | locus YOR119C, strain RIO1, stronger effect = lower value 0.8 | locus YOR231W, strain MKK1, stronger effect = lower value 0.734 | locus YOR329C, strain SCD5, stronger effect = lower value 0.933 | locus YPL031C, strain PHO85, stronger effect = lower value 0.724 | locus YPL153C, strain RAD53, stronger effect = lower value 0.742 | locus YPL204W, strain HRR25, stronger effect = lower value 0.719 | locus YPL209C, strain IPL1, stronger effect = lower value 0.943 | locus YPR025C, strain CCL1, stronger effect = lower value 0.926 | locus YPR106W, strain ISR1, stronger effect = lower value 0.916 | locus YPR111W, strain DBF20, stronger effect = lower value 0.919 | strain NNK1, stronger effect = lower value 0.908 | strain TSCII, stronger effect = lower value 0.915

From PubChem BioAssay AID1159580 (chemical genetic matrix, 2015)
